Test results reported in PubChem BioAssay (Tox21).
Several values for one entry are separate records, joined by “and”; a condition that tells them apart may be missing. Equal values may be shown once. Activity calls are given as the source filed them. Unless noted, calls come from the whole dose curve; as a rule, active = well fitted curve in the direction sought with a large enough effect in the repeat runs; inconclusive = weak or mixed curves; inactive = no such curve, though single readings can be large; an effect the other way counts as inactive or inconclusive.

Assays:
[1] = qHTS assay to identify small molecule antagonists of the thyroid receptor (TR) signaling pathway (AID 743065); note: nearly all actives have a fitted effect of over 55% in size; note: potency is the fitted concentration of half-maximal effect
Outline: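 GH3.TRE-Luc rat pituitary cells carrying two TR response elements driving luciferase were plated for 4 h, given compound plus 1 nM T3 (final), and incubated 23.5 h at 37 C. ONE-Glo luminescence measured reporter inhibition; CellTiter-Fluor fluorescence tracked cytotoxicity.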

[2] = test system: thyroid hormone receptor (rat, GH3 cells); experiment: qHTS assay to identify small molecule agonists of the thyroid receptor (TR) signaling pathway (AID 743066; calls by dose curve)
Aromatase (Homo sapiens) = Aromatase (Homo sapiens) (UniProt P11511); experiment: qHTS assay to identify aromatase inhibitors (AID 743083); note: nearly all actives have a fitted effect of over 55% in size; note: potency is the fitted concentration of half-maximal effect
[3] = qHTS assay to identify aromatase inhibitors - cell viability counter screen (AID 743084);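 note: cells stimulated with testosterone during compound exposure; nearly all actives have a fitted effect of over 55% in size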; note: potency is the fitted concentration of half-maximal effect
[4] = target: Aryl hydrocarbon receptor (Homo sapiens) (UniProt P35869); experiment: qHTS assay to identify small molecule that activate the aryl hydrocarbon receptor (AhR) signaling pathway (AID 743085); note: nearly all actives have a fitted effect of over 15% in size; note: potency is the fitted concentration of half-maximal effect;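 for activation: HG2L7.5c1 human HepG2 liver cells with stably integrated DRE-driven firefly reporter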
Outline: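 AhR agonist activity is inferred from enhanced light output of a DRE-controlled firefly luciferase reporter in HepG2 cells, measured with ONE-Glo following 24 h treatment at 37C.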

[5] = qHTS assay to identify small molecule that activate the aryl hydrocarbon receptor (AhR) signaling pathway - cell viability counter screen (AID 743086); note: nearly all actives have a fitted effect of over 45% in size; note: potency is the fitted concentration of half-maximal effect
Outline: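 HepG2-AhR-luc (HG2L7.5c1) cells, 4000/well, were preincubated 5 h at 37C, exposed to compound in qHTS format for 24 hr at 37C, then given CellTiter-Fluor for 30 min; viability was read as fluorescence in the reporter wells.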

[6] = qHTS assay to identify small molecule antagonists of the peroxisome proliferator-activated receptor gamma (PPARg) signaling pathway - cell viability counter screen (AID 743194); note: nearly all actives have a fitted effect of over 55% in size; note: potency is the fitted concentration of half-maximal effect
Outline: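 PPARg-UAS-bla HEK293H cells were plated, rested 5 h at 37 C, then treated with compounds plus rosiglitazone (50 nM final) for 17 h at 37 C; viability was then read by CellTiter-Glo luminescence after 30 min at room temperature.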

[7] = qHTS assay for small molecule agonists of the antioxidant response element (ARE) signaling pathway - cell viability counter screen (AID 743203; calls by dose curve; note: nearly all actives have a fitted effect of over 55% in size; note: potency is the fitted concentration of half-maximal effect)
Outline: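 Viability counter screen: CellTiter-Glo luminescence, read after 30 min at room temperature, in ARE-bla HepG2 wells. Compound exposure lasted 16 h at 37C/5% CO2, following a 5 h pre-incubation of the cells after plating.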

[8] = qHTS assay for small molecule activators of the heat shock response signaling pathway - cell viability counter screen (AID 743209); note: nearly all actives have a fitted effect of over 50% in size; note: potency is the fitted concentration of half-maximal effect
Outline: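 Cytotoxicity counter screen run in the same wells as the heat-shock bla reporter assay: HeLa HSE-bla cells, 5 h compound exposure at 37 C, viability read by CellTiter-Glo luminescence.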

[9] = qHTS assay to identify small molecule agonists of the peroxisome proliferator-activated receptor delta (PPARd) signaling pathway - cell viability counter screen (AID 743211); note: nearly all actives have a fitted effect of over 55% in size; note: potency is the fitted concentration of half-maximal effect
Outline: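 qHTS cell viability: PPARd-bla HEK293H; 17 h cpd, 37C; CellTiter-Glo, luminescence at 30 min RT.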

[10] = qHTS assay for small molecule agonists of the antioxidant response element (ARE) signaling pathway (AID 743202; active = well fitted activation curve with a large enough effect in the signal ratio in the repeat runs, not every such curve was filed as active; inconclusive = weak or mixed curves, or effect the other way; inactive = no such curve, though single readings can be large or run the other way; the % refers to the signal ratio; note: potency is the fitted concentration of half-maximal effect)
Outline: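 Steps: seed ARE-bla HepG2 cells (2,000/well); incubate 5 h at 37 C; add compounds by pin tool; incubate 16 h at 37 C; add FRET substrate; read fluorescence after 2 h at RT.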

[11] = qHTS assay to identify small molecule antagonists of the estrogen receptor alpha (ER-alpha) signaling pathway - cell viability counter screen (AID 743074; calls by dose curve; note: nearly all actives have a fitted effect of over 45% in size; note: potency is the fitted concentration of half-maximal effect)
[12] = qHTS assay to identify small molecule antagonists of the estrogen receptor alpha (ER-alpha) signaling pathway using the BG1 cell line - cell viability counter screen (AID 743081);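 note: compound given together with 17beta-estradiol as the ER stimulus; nearly all actives have a fitted effect of over 45% in size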; note: potency is the fitted concentration of half-maximal effect
[13] = target: Estrogen receptor (Homo sapiens) (UniProt P03372); experiment: qHTS assay to identify small molecule antagonists of the estrogen receptor alpha (ER-alpha) signaling pathway (AID 743069; active = well fitted curve in the direction sought with a large enough effect in the signal ratio in the repeat runs, not every such curve was filed as active; inconclusive = weak or mixed curves, or effect the other way; inactive = no such curve, though single readings can be large or run the other way; the % refers to the signal ratio; note: potency is the fitted concentration of half-maximal effect)
Outline: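 Screening used a UAS-driven beta-lactamase reporter integrated into HEK293 cells expressing ER-alpha, stimulated with 17beta-estradiol alongside test compounds over 18 hr at 37C; signal came from LiveBLAzer B/G FRET fluorescence.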

[14] = target: Estrogen receptor (Homo sapiens) (UniProt P03372); experiment: qHTS assay to identify small molecule agonists of the estrogen receptor alpha (ER-alpha) signaling pathway (AID 743075; calls by dose curve)
[15] = qHTS assay to identify small molecule antagonists of the estrogen receptor alpha (ER-alpha) signaling pathway using the BG1 cell line (AID 743080; calls by dose curve;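 note: BG1 cells stimulated with 17beta-estradiol alongside compound; nearly all actives have a fitted effect of over 25% in size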; note: potency is the fitted concentration of half-maximal effect); settings: BG1Luc4E2 ERE-luciferase antagonist mode, luminescence; activity change, negative = inhibition: at 70.3 µM (top of the series)
Outline: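 BG1Luc4E2, endogenous ER-alpha, 4xERE-luc; 5 d charcoal-stripped FBS, phenol red free; 24 h plating; cpd + 17beta-estradiol 21.5 h, 37 C/5% CO2; CellTiter-Fluor viability 30 min, then ONE-Glo luciferase 30 min RT.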

[16] = qHTS assay for small molecule activators of the heat shock response signaling pathway (AID 743210; active = well fitted activation curve with a large enough effect in the signal ratio in the repeat runs, with a control signal flat, not every such curve was filed as active; inconclusive = weak or mixed curves; the % refers to the signal ratio;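 note: HeLa cells with beta-lactamase reporter driven by heat shock elements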)
Outline: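 Activation of heat shock element-controlled beta-lactamase expression is measured in HeLa cells by LiveBLAzer FRET fluorescence, with compound exposure lasting 5 h at 37 C and substrate loading 2.5 h at room temperature.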

[17] = target: Estrogen receptor (Homo sapiens) (UniProt P03372); experiment: qHTS assay to identify small molecule agonists of the estrogen receptor alpha (ER-alpha) signaling pathway using the BG1 cell line (AID 743079); settings: BG1Luc4E2 cells, ERE-luciferase agonist, 22 h; activation: at 70.3 µM (top of the series); note: nearly all actives have a fitted effect of over 20% in size
[18] = target: Peroxisome proliferator-activated receptor gamma (Homo sapiens) (UniProt P37231); experiment: qHTS assay to identify small molecule antagonists of the peroxisome proliferator-activated receptor gamma (PPARg) signaling pathway (AID 743191; calls by dose curve; note: nearly all actives have a fitted effect of over 30% in size)
Outline: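 GeneBLAzer PPARg UAS-bla HEK293H cells carrying a UAS-driven beta-lactamase reporter were plated at 3000 cells/well, preincubated 5 h at 37C, then given compound for 17 h at 37C; LiveBLAzer B/G FRET substrate was read after 1 h at room temperature.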

[19] = target: Peroxisome proliferator-activated receptor gamma (Homo sapiens) (UniProt P37231); experiment: qHTS assay to identify small molecule agonists of the peroxisome proliferator-activated receptor gamma (PPARg) signaling pathway (AID 743094; active = well fitted activation curve with a large enough effect in the signal ratio in the repeat runs, not every such curve was filed as active; inconclusive = weak or mixed curves, or effect the other way; inactive = no such curve, though single readings can be large or run the other way; the % refers to the signal ratio)
Outline: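 Agonist activity was taken from a beta-lactamase reporter (FRET substrate, 1 h at room temperature) in HEK293H cells carrying a PPARg UAS-bla construct. Compounds in DMSO were incubated 17 h at 37C after a 5 h cell pre-incubation.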

Measured: Potency

Chain of Aromatase (Homo sapiens) (P11511 whole entry, looked up): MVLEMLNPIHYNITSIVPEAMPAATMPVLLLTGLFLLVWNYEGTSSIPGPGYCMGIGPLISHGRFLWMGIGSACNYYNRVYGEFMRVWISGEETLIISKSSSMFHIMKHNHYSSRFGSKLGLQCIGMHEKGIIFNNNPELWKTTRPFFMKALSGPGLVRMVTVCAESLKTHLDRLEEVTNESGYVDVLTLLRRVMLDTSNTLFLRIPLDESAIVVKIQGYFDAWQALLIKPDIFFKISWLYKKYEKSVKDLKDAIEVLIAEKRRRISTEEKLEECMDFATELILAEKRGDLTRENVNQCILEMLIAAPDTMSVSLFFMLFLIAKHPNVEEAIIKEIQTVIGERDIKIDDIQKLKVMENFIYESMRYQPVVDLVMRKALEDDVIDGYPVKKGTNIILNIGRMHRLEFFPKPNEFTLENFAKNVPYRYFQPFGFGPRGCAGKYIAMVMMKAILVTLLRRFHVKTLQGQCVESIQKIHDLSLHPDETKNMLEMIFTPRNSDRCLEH
Chain of Aryl hydrocarbon receptor (Homo sapiens) (P35869 whole entry, looked up): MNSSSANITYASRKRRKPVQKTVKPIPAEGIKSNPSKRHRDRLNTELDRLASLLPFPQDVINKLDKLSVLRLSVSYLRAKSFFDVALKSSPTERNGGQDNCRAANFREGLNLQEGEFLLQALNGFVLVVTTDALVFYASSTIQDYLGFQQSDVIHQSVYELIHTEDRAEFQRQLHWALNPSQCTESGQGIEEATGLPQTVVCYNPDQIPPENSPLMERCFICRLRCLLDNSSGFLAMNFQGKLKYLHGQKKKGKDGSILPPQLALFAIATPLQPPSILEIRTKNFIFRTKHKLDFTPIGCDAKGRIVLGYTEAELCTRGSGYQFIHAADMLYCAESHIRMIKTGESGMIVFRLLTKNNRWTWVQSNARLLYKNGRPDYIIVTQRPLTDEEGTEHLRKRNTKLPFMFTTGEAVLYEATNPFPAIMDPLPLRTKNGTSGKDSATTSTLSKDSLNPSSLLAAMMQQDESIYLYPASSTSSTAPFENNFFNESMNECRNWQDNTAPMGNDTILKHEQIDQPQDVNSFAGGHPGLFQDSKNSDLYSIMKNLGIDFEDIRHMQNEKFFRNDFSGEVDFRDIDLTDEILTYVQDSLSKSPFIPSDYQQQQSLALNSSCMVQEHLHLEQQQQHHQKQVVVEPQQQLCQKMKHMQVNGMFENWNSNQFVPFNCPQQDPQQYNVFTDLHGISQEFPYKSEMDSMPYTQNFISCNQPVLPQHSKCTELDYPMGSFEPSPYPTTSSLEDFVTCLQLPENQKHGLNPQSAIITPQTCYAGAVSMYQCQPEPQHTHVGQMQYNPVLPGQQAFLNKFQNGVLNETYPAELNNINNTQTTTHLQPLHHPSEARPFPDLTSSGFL
Chain of Estrogen receptor (Homo sapiens) (P03372 whole entry, looked up): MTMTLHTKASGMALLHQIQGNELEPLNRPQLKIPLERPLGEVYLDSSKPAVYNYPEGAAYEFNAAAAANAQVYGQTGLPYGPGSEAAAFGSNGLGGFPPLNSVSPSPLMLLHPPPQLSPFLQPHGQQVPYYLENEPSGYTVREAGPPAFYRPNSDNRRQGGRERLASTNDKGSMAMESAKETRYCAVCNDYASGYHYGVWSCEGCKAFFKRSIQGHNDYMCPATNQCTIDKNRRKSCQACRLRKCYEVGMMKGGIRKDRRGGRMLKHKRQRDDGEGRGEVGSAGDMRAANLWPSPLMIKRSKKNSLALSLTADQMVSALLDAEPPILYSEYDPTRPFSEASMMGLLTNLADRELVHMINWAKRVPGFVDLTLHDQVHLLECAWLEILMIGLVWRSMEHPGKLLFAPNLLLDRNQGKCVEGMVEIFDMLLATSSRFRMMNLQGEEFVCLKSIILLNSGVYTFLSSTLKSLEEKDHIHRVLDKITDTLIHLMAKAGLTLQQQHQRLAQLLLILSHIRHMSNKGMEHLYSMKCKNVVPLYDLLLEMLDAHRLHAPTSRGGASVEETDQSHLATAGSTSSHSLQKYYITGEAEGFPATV
Chain of Peroxisome proliferator-activated receptor gamma (Homo sapiens) (P37231 whole entry, looked up): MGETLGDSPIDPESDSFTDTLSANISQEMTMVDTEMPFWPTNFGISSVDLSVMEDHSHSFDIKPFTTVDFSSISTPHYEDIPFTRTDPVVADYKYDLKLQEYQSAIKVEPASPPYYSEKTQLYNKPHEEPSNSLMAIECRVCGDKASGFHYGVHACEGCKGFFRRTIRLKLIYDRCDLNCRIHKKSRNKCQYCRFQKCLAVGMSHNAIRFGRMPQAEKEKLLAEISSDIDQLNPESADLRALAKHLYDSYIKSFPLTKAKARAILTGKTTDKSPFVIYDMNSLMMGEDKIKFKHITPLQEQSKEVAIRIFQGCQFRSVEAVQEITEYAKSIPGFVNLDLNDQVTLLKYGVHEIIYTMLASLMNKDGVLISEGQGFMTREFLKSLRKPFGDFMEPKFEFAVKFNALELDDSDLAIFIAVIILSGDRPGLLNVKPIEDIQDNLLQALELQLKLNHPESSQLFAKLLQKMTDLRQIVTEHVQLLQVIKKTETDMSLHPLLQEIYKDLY

O=C1C=CC(=O)N1c1ccccc1
active: [1] 4.86 µM | Aromatase (Homo sapiens) 10.9 µM | [3] 9.69 µM | [5] 61.1 µM | [6] 13.8 µM | [7] 12.2 µM | [8] 21.9 µM | [9] 15.5 µM
inactive: [2] | [4]

CC(=O)OC(OC(C)=O)c1ccc([N+](=O)[O-])o1
inactive: [2] | [4]
active: [1] 13.9 µM | Aromatase (Homo sapiens) 17.5 µM | [3] 13.9 µM | [6] 49.8 µM | [10] 15.6 µM | [7] 62.2 µM | [8] 19.8 µM | [9] 49.8 µM

CN(C)c1ccc(N=NS(=O)(=O)O)cc1
inactive: [1] | [2] | [7] | [8]
active: [4] 14.5 µM | [10] 8.63 µM

C=CC(=O)OCCC#N
active: [1] 54.8 µM | [10] 34.6 µM
inactive: [2] | [11] | [12] | [4] | [5] | [7] | [9]

COc1cc(C=C2CCC/C(=C\c3ccc(O)c(OC)c3)C2=O)ccc1O
inactive: [14] | [15] | [4]
active: [1] 6.68 µM | [13] 15.1 µM [inconclusive] | Aromatase (Homo sapiens) 21.1 µM | [3] 21.1 µM | [5] 23.7 µM | [6] 21.1 µM | [7] 26.6 µM | [9] 29.8 µM

Oc1ccc(-c2ccc(O)cc2)cc1
inactive: [1] | [2] | [12] | Aromatase (Homo sapiens) | [3] | [4] | [5] | [6] | [8] | [16] | [9]

CC(C)(c1cc(Br)c(O)c(Br)c1)c1cc(Br)c(O)c(Br)c1
inactive: [2] | [12] | [5]
active: [1] 27.2 µM and 48.4 µM and 51.6 µM | [6] 54.8 µM and 43.5 µM and 46.3 µM | [10] 23 µM | [7] 60.9 µM and 57.9 µM

CCCCCCCCCCOCC(O)CN (centres undefined)
active: [1] 9.44 µM | Aromatase (Homo sapiens) 33.5 µM | [9] 26.6 µM
inactive: [13] | [11] | [17] | [15] | [12] | [5] | [18]

O=C1NCCN1CCN1CCC(c2cn(-c3ccc(F)cc3)c3ccc(Cl)cc23)CC1
active: [1] 5.96 µM | [11] 15.1 µM and 9.52 µM | [15] 29.8 µM | [3] 29.8 µM | [5] 23.7 µM | [6] 29.8 µM | [7] 26.6 µM | [9] 23.7 µM
inactive: [14] | [12] | [4] | [19] | [8]

CCCCNc1c(C(=O)OCC)c(C)nc2c1cnn2CC
active: [4] 4.73 µM
inactive: [2] | [13] | [11] | [14] | [17] | [15] | [12] | Aromatase (Homo sapiens) | [3] | [5] | [18] | [6] | [7] | [8] | [16]

COc1cc(C(=O)NS(=O)(=O)c2ccccc2C)ccc1Cc1cn(C)c2ccc(NC(=O)OC3CCCC3)cc12
active: [1] 26.6 µM | [4] 26.6 µM | [10] 29.8 µM
inactive: [14] | [17] | [15] | [12] | Aromatase (Homo sapiens) | [3] | [5] | [7] | [8] | [16]

CCCCCCCC/C=C\CCCCCCCC(=O)NCc1ccc(O)c(OC)c1
inactive: [11] | [12] | Aromatase (Homo sapiens) | [3] | [4] | [5] | [6]
active: [1] 6.68 µM | [9] 23.7 µM

Cc1c(C)n(Cc2ccccc2)c2ccc(C(=O)OCCN(C)C)cc12
inactive: [12] | Aromatase (Homo sapiens) | [3] | [19] | [6] | [7] | [8]
active: [1] 10.6 µM | [9] 26.6 µM

CNCC[C@H](Oc1cccc2ccccc12)c1cccs1
active: [1] 7.5 µM | [4] 11.9 µM | [6] 11.9 µM | [7] 6.68 µM | [8] 29.8 µM | [9] 6.68 µM
inactive: [5]

CC=O
inactive: [4]
active: [1] 1.28 µM | [11] 57.5 µM | [15] 1.61 µM | [12] 32 µM | Aromatase (Homo sapiens) 5.08 µM | [3] 36 µM | [6] 25.7 µM | [7] 32 µM | [8] 22.9 µM | [9] 45.7 µM

S=P(N1CC1)(N1CC1)N1CC1
inactive: [2] | [13] | [11] | [14] | [17] | [15] | [12] | Aromatase (Homo sapiens) | [3] | [4] | [5] | [9]
